Read-outs that look alike come from different tables or passages of the source.
How the values were obtained:
Parameters in all cases: species or system human, MV4-11 + K-562 + COLO205 + SK-N-BE2 + OVCAR-8
[1] = test system: EGFR; conditions: read-out: apparent Kd, n = 1
[2] = test system: PDXK; conditions: read-out: apparent Kd; compound concentrations: 100 nM and 1000 nM (sheet 'Samples'), CATDS: 3.03985195702474E-2; n = 1
[3] = test system: MET; conditions: read-out: apparent Kd, n = 1
[4] = test system: GSK3A; conditions: compound concentrations:0.3nM, 1nM, 3nM, 10nM, 30nM, 100nM, 300nM, by the legend:Standard error of the EC50 estimation as provided by the drc package.; for Kd: read-out: apparent Kd
[5] = test system: GSK3B; conditions: compound concentrations:0.3nM, 1nM, 3nM, 10nM, 30nM, 100nM, 300nM, by the legend:Standard error of the EC50 estimation as provided by the drc package.; for Kd: read-out: apparent Kd
[6] = test system: LATS1; conditions: compound concentrations:0.3nM, 1nM, 3nM, 10nM, 30nM, 100nM, 300nM, by the legend:Standard error of the EC50 estimation as provided by the drc package.; for Kd: read-out: apparent Kd
[7] = test system: PKN1; conditions: compound concentrations:0.3nM, 1nM, 3nM, 10nM, 30nM, 100nM, 300nM, by the legend:Standard error of the EC50 estimation as provided by the drc package.; for Kd: read-out: apparent Kd
[8] = test system: PRKX; conditions: compound concentrations:0.3nM, 1nM, 3nM, 10nM, 30nM, 100nM, 300nM, by the legend:Standard error of the EC50 estimation as provided by the drc package.; for Kd: read-out: apparent Kd
[9] = test system: ACOX1; conditions: read-out: apparent Kd; compound concentrations:100 nM and 1000 nM (sheet 'Samples'); n = 1
[10] = test system: AKT1; conditions: read-out: apparent Kd, compound concentrations: 100 nM and 1000 nM (sheet 'Samples'), n = 1
[11] = test system: CSNK1G3; conditions: read-out: apparent Kd; compound concentrations: 100 nM and 1000 nM (sheet 'Samples'), CATDS: 4.4654853896455996E-3; n = 1
[12] = test system: DCTPP1; conditions: read-out: apparent Kd; compound concentrations: 100 nM and 1000 nM (sheet 'Samples'), CATDS: 4.22997641527893E-3; n = 1
[13] = test system: DDR2; conditions: read-out: apparent Kd, compound concentrations: 100 nM and 1000 nM (sheet 'Samples'), n = 1
[14] = test system: ERN1; conditions: read-out: apparent Kd, compound concentrations: 100 nM and 1000 nM (sheet 'Samples'), n = 1
[15] = test system: PI4KA; conditions: read-out: apparent Kd; compound concentrations: 100 nM and 1000 nM (sheet 'Samples'), CATDS: 7.2985744477334297E-3; n = 1
[16] = test system: PRKDC; conditions: read-out: apparent Kd, n = 1
[17] = test system: TAOK3; conditions: read-out: apparent Kd; compound concentrations: 100 nM and 1000 nM (sheet 'Samples'), CATDS: 4.5729665408397397E-3; n = 1
[18] = test system: CAMK4; conditions: read-out: apparent Kd; compound concentrations: 100 nM and 1000 nM (sheet 'Samples'), CATDS: 7.8205742217562803E-3; n = 1
[19] = compound concentrations:100 nM and 1000 nM (sheet 'Samples')
[20] = 1000nM,R2:0.98330827393916598,slope:1.45562792091779,EC50 Standard Error
[21] = 1000nM,R2:0.96555674920545798,slope:0.96794765422259599,EC50 Standard Error
[22] = 1000nM,R2:0.97889671835051595,slope:1.6751561590983699,EC50 Standard Error
[23] = 1000nM,R2:0.97867991540409105,slope:0.79419686113227705,EC50 Standard Error
[24] = 1000nM,R2:0.94127289372754697,slope:1.4629649923763099,EC50 Standard Error
[25] = 1000nM,R2:0.98891896520214295,slope:0.86644868747919301,EC50 Standard Error
[26] = 1000nM,R2:0.97796062612419798,slope:0.95181625856524898,EC50 Standard Error
[27] = 1000nM,R2:0.99282697672558795,slope:1.31312375653091,EC50 Standard Error
[28] = 1000nM,R2:0.99748458534068796,slope:1.1297658372901001,EC50 Standard Error
[29] = 1000nM,R2:0.99104054700331501,slope:1.8352310088782899,EC50 Standard Error
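Throughout, for EC50: competition pulldown with Kinobeads ε in cell lysates, inhibitor preincubated 45 min at 4 °C, bound kinases quantified by LC–MS/MS against DMSO control.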
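Throughout, for Kd: competition pulldown with Kinobeads ε in cell lysates, inhibitor preincubated 45 min at 4 °C, bound kinases quantified by LC–MS/MS against DMSO control.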

`CN(c1ccc(NC(=O)N2CCN(CCCN3CCOCC3)CC2)cc1)c1ccnc(Nc2ccc(CS(C)(=O)=O)cc2)n1.Cl` [GW830899A] was tested, and the potency estimated from few doses ([1]; compound concentrations: 100 nM and 1000 nM (sheet 'Samples'), CATDS: 1.7872150639672801E-2) was 2150 nM and the potency estimated from few doses [2] was 617 nM.
Work on `CNC(=O)c1ccccc1Nc1nc(Nc2ccc(N3CCOCC3)cc2)ncc1Cl.Cl` [GSK1576028A] yielded a potency estimated from few doses [1, 19] of 580 nM and a potency estimated from few doses [3, 19] of 68.1 nM.
Work on `O=C1N=C(NCCc2ccc(Cl)cc2)S/C1=C\c1ccc2ncccc2c1` [RO4498479-000] yielded a potency estimated from few doses ([1]; compound concentrations: 100 nM and 1000 nM (sheet 'Samples'), CATDS: 6.9080879323699202E-3) of 1730 nM.
`CCn1c(-c2nonc2N)nc2c(C#CC(C)(C)O)nc(OCCNC)cc21.Cl` [GSK949675A] gave an EC50 [4, 20] of 167 nM, a Kd [4, 20] of 104 nM and an EC50 [5, 21] of 322 nM. It also gave a Kd [5, 21] of 171 nM, an EC50 [6, 22] of 238 nM and a Kd [6, 22] of 238 nM. The EC50 [7, 23] was 4240 nM, the Kd [7, 23] was 4230 nM and the EC50 [8, 24] was 221 nM. It also gave a Kd [8, 24] of 221 nM.
`Cc1cccc(Nc2nc(N[C@H]3CCCC[C@H]3N)ncc2C(N)=O)c1.Cl` [GSK986310C] was tested, and the potency estimated from few doses [9] was 1340 nM.
In the case of `Cn1ncc2c(N)ncnc21` [SKF-18267], the potency estimated from few doses ([10]; CATDS: 4.8125130234568303E-3) is reported as 879 nM, the potency estimated from few doses [11] is reported as 1030 nM and the potency estimated from few doses [12] is reported as 1170 nM. It also gave a potency estimated from few doses ([13]; CATDS: 4.5419231694641699E-3) of 994 nM, a potency estimated from few doses ([1]; compound concentrations: 100 nM and 1000 nM (sheet 'Samples'), CATDS: 3.5324220214717501E-3) of 1890 nM and a potency estimated from few doses ([14]; CATDS: 4.2148373609633104E-3) of 1180 nM. It also gave a potency estimated from few doses ([3]; compound concentrations: 100 nM and 1000 nM (sheet 'Samples'), CATDS: 4.2018834707484203E-3) of 1190 nM, a potency estimated from few doses [15] of 420 nM and a potency estimated from few doses ([16]; compound concentrations: 100 nM and 1000 nM (sheet 'Samples'), CATDS: 6.2124168993476997E-3) of 547 nM. For the same compound, the potency estimated from few doses [17] was 979 nM.
`O=C1NC(=O)C(N2CCc3ccccc32)=C1c1ccccc1Cl` [SB-373598] gave a potency estimated from few doses [16, 19] of 1200 nM.
Work on `CN1C[C@@H]2Cn3c(c(C4=C(c5cn(C)c6ccccc56)C(=O)NC4=O)c4ccccc43)C[C@H]2C1.Cl` [RO0320234-001] yielded a potency estimated from few doses [16, 19] of 859 nM.
In the case of `Clc1cc(Cl)cc(Nc2ccnc(Nc3cc(Cl)cc(Cl)c3)n2)c1` [GSK175726A], the potency estimated from few doses ([16]; compound concentrations: 100 nM and 1000 nM (sheet 'Samples'), CATDS: 1.07981791880609E-2) is reported as 607 nM.
In the case of `CCn1c(-c2nonc2N)nc2c(C#CC(C)(C)O)nc(OCCN)cc21.CCn1c(-c2nonc2N)nc2c(C#CC(C)(C)O)nc(OCCN)cc21.Cl.Cl` [GSK902056A], the EC50 [4, 25] is reported as 173 nM, the Kd [4, 25] is reported as 164 nM and the EC50 [5, 26] is reported as 296 nM. It also gave a Kd [5, 26] of 288 nM, an EC50 [6, 27] of 87.4 nM and a Kd [6, 27] of 87.4 nM. The EC50 [7, 28] was 92.3 nM, the Kd [7, 28] was 92.3 nM and the EC50 [8, 29] was 127 nM. The Kd [8, 29] was 127 nM.
`CCn1c(-c2nonc2N)nc2c(-c3ccccc3)ncc(OCCCN)c21.CCn1c(-c2nonc2N)nc2c(-c3ccccc3)ncc(OCCCN)c21.O=C(O)C(F)(F)F.O=C(O)C(F)(F)F` [GSK260205A] gave a potency estimated from few doses ([10]; CATDS: 6.9127027959846404E-2) of 157 nM.
For `CCOC(=O)N1CCC(n2cnc(-c3ccc(F)cc3)c2-c2ccnc(N)n2)CC1` [SB-219952], the potency estimated from few doses [18] was 1850 nM, the potency estimated from few doses ([13]; CATDS: 9.5517965767772696E-3) was 979 nM and the potency estimated from few doses ([14]; CATDS: 7.4915709296516997E-3) was 2200 nM.

Reference: paper PMC11062922 (Nature Chemical Biology, 2023)
